Results from PubChem BioAssay (NCI).
About 79,000 compounds went through this panel and 15% of them were active in at least one assay; those are over-represented in the sample as a whole. Active and inactive are the calls of the source. Cut-off read from the data, not from the text of the source: active = growth inhibition above about 70%; inactive = the rest. Residues, ends and D or L forms follow the SMILES beside them. *: point of attachment. Fmoc = O=C(OCC1c2ccccc2-c2ccccc21)*; Boc = CC(C)(C)OC(=O)*

How the values were obtained:
[1] = NCI Yeast Anticancer Drug Screen. Data for the rad52 strain (AID 147);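 note: 0% = growth of vehicle-treated control cultures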; details: S. cerevisiae rad52 mutant growth inhibition, active compounds read high
Outline: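 The repair-mutant yeast strain was incubated with compounds, then growth was read and inhibition derived relative to vehicle.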

[2] = NCI Yeast Anticancer Drug Screen. Data for the wt1 strain (AID 149);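 note: 0% = growth of vehicle-treated wt1 cultures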; details: S. cerevisiae wt1 strain (SPY 50644) growth inhibition, active compounds read high
Outline: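 Compounds are added to wt1 yeast cultures. Growth is then measured. Inhibition is expressed relative to vehicle-treated controls.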

[3] = NCI Yeast Anticancer Drug Screen. Data for the rad50EPP+ strain (AID 151);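 note: 0% = growth of vehicle-treated control cultures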; details: S. cerevisiae rad50 mutant strain, active compounds read high
Outline: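 Vehicle-normalised growth inhibition; rad50EPP+ yeast strain, altered in DNA damage repair, compound-treated.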

[4] = NCI Yeast Anticancer Drug Screen. Data for the mgt1 strain (AID 153); details: S. cerevisiae mgt1 mutant growth inhibition, active compounds read high
Outline: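 Vehicle-normalized growth inhibition is determined in mgt1 yeast, a strain selected for a defined alteration in DNA repair or cell cycle control.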

[5] = NCI Yeast Anticancer Drug Screen. Data for the rad50 strain (AID 155);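 note: 0% = growth of vehicle-only cultures of the same strain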; details: S. cerevisiae rad50 strain growth inhibition, active compounds read high
Outline: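 Inhibition values express reduced yeast growth in compound-treated cultures relative to vehicle-treated controls.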

[6] = NCI Yeast Anticancer Drug Screen. Data for the mec2-1 strain (AID 157); details: S. cerevisiae mec2-1 strain, active compounds read high
Outline: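 Mutant yeast (mec2-1) grown with compound; growth inhibition relative to vehicle control reported.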

[7] = NCI Yeast Anticancer Drug Screen. Data for the rad14 strain (AID 159);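 note: 0% = growth of vehicle-treated control cultures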; details: S. cerevisiae rad14 strain growth inhibition, active compounds read high
Outline: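 A mutant yeast strain defective in DNA damage repair is treated with compound; inhibition of its growth is scored against untreated, vehicle-exposed cultures.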

[8] = NCI Yeast Anticancer Drug Screen. Data for the sgs1 mgt1 strain (AID 161);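 note: 0% = growth of cultures given vehicle only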; details: S. cerevisiae sgs1 mgt1 strain, active compounds read high
Outline: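 Compounds are added to genetically altered yeast, and growth is compared with cultures given vehicle alone to give percent inhibition.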

[9] = NCI Yeast Anticancer Drug Screen. Data for the CLN2oe strain (AID 163);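 note: 0% = growth of vehicle-only control cultures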; details: S. cerevisiae CLN2oe strain, active compounds read high
Outline: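 Compounds are applied to yeast harbouring a defined cell-cycle control change; reduced growth compared with vehicle-treated controls gives the value.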

[10] = NCI Yeast Anticancer Drug Screen. Data for the cln2 rad14 strain (AID 165);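 note: 0% = growth equal to vehicle treated cultures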; details: S. cerevisiae cln2 rad14 strain, active compounds read high
Outline: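 Readout is yeast growth inhibition versus vehicle-treated controls, using a strain with cln2 and rad14 alterations exposed to compound.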

[11] = NCI Yeast Anticancer Drug Screen. Data for the bub3 strain (AID 167); details: S. cerevisiae bub3 mutant strain, active compounds read high
Outline: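 Steps: expose the mutant yeast strain to compound; grow alongside vehicle-treated cultures; measure growth; express inhibition against the vehicle cultures.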

[12] = NCI Yeast Anticancer Drug Screen. Data for the wt2 strain (AID 169);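 note: 0% = growth of vehicle-treated yeast cultures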; details: S. cerevisiae wt2 strain growth inhibition, active compounds read high
Outline: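 Against vehicle-treated controls, the growth of yeast exposed to each compound was compared, and the inhibition was recorded.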

[13] = NCI Yeast Anticancer Drug Screen. Data for the sgs1 strain (AID 173);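 note: 0% = growth of vehicle-only control cultures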; details: S. cerevisiae sgs1 mutant, active compounds read high
Outline: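 Each compound was added to cultures of the altered yeast strain. Growth was recorded, and inhibition was derived by comparison with vehicle controls.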

[14] = NCI Yeast Anticancer Drug Screen. Data for the mlh1 rad18 strain (AID 175); details: S. cerevisiae mlh1 rad18 strain growth inhibition, active compounds read high
Outline: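 Genetically defined yeast (DNA repair-deficient) exposed to compounds; growth inhibition determined relative to vehicle.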

[15] = NCI Yeast Anticancer Drug Screen. Data for the rad18 strain (AID 177); details: S. cerevisiae rad18 mutant growth inhibition, active compounds read high
Outline: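 Vehicle-treated cultures served as the baseline for scoring compound-induced growth inhibition in DNA-repair-mutant yeast.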

[16] = NCI Yeast Anticancer Drug Screen. Data for the mlh1 strain (AID 171);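 note: 0% = growth of vehicle-treated control cultures of the same strain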; details: S. cerevisiae mlh1 strain growth inhibition, active compounds read high
Outline: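 Measured: yeast growth. Reference: vehicle-treated controls. Organism: strain with a defined alteration affecting DNA damage repair or cell cycle control, treated with compound.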

[17] = at 5.0 µM (retest, dose inferred, filed as 0.5)
[18] = at 50.0 µM (retest, dose inferred, filed as 5.0)

Measured: growth inhibition

O=C(Cc1ccccc1)NN1C(=O)C(Cl)C1c1cc(Br)cc(Br)c1O (stereo unspecified)
active: [1]; at 11.0 µM 92% | [1]; at 33.0 µM 93% | [1]; at 100.0 µM 88% | [2]; at 11.0 µM 73% | [2]; at 33.0 µM 94% | [2]; at 100.0 µM 89% | [4]; at 11.0 µM 94% | [4]; at 33.0 µM 95% | [4]; at 100.0 µM 91% | [5]; at 11.0 µM 81% | [5]; at 33.0 µM 91% | [5]; [18] 94% | [5]; at 50.0 µM 97% | [5]; at 100.0 µM 84% | [6]; at 11.0 µM 95% | [6]; at 33.0 µM 95% | [6]; [18] 94% | [6]; at 50.0 µM 97.3% | [6]; at 100.0 µM 92% | [7]; at 11.0 µM 85% | [7]; at 33.0 µM 93% | [7]; at 100.0 µM 92% | [8]; [18] 96% | [8]; at 50.0 µM 98% | [9]; at 11.0 µM 95% | [9]; at 33.0 µM 94% | [9]; at 100.0 µM 86% | [10]; [18] 93% | [10]; at 50.0 µM 95.2% | [11]; [17] 98% | [11]; at 11.0 µM 94% | [11]; at 33.0 µM 96% | [11]; [18] 96% | [11]; at 50.0 µM 97% | [11]; at 100.0 µM 87% | [12]; at 11.0 µM 88% | [12]; at 33.0 µM 94% | [12]; at 100.0 µM 90% | [13]; at 11.0 µM 92% | [13]; at 33.0 µM 93% | [13]; at 100.0 µM 88% | [14]; [18] 94% | [14]; at 50.0 µM 97.2% | [15]; at 11.0 µM 88% | [15]; at 33.0 µM 91% | [15]; at 100.0 µM 84%
inactive: [1]; at 1.2 µM 4% | [1]; at 3.7 µM 33% | [2]; at 1.2 µM -9% | [2]; at 3.7 µM -5% | [3]; at 1.2 µM -6% | [3]; at 3.7 µM 1% | [3]; at 11.0 µM 29% | [3]; at 33.0 µM 56% | [3]; at 100.0 µM 59% | [4]; at 1.2 µM -5% | [4]; at 3.7 µM 14% | [5]; at 1.2 µM 2% | [5]; at 3.7 µM 20% | [5]; [17] 13% | [6]; at 1.2 µM -3% | [6]; at 3.7 µM 19% | [6]; [17] 56% | [7]; at 1.2 µM -3% | [7]; at 3.7 µM -3% | [8]; [17] 61% | [9]; at 1.2 µM -6% | [9]; at 3.7 µM 18% | [10]; [17] 46% | [11]; at 1.2 µM -8% | [11]; at 3.7 µM 12% | [12]; at 1.2 µM -5% | [12]; at 3.7 µM 10% | [13]; at 1.2 µM 4% | [13]; at 3.7 µM 30% | [14]; [17] 47% | [15]; at 1.2 µM 5% | [15]; at 3.7 µM 27%

CC(C)(C)OC(=O)NCCCCC(NC(=O)C(Cc1c[nH]c2ccccc12)NC(=O)OCC1c2ccccc2-c2ccccc21)C(=O)O (stereo unspecified) (Fmoc-Trp-Lys(Boc)-OH; configuration not given here)
active: [4]; at 100.0 µM 75% | [7]; at 100.0 µM 70% | [10]; at 50.0 µM 82.8%
inactive: [1]; at 1.2 µM -3% | [1]; at 3.7 µM 0% | [1]; at 11.0 µM -2% | [1]; at 33.0 µM 10% | [1]; at 100.0 µM 58% | [2]; at 1.2 µM -2% | [2]; at 3.7 µM -2% | [2]; at 11.0 µM -3% | [2]; at 33.0 µM 2% | [2]; at 100.0 µM 50% | [3]; at 1.2 µM -1% | [3]; at 3.7 µM 0% | [3]; at 11.0 µM 2% | [3]; at 33.0 µM 2% | [3]; at 100.0 µM -5% | [4]; at 1.2 µM 0% | [4]; at 3.7 µM 2% | [4]; at 11.0 µM -4% | [4]; at 33.0 µM 8% | [5]; at 1.2 µM -3% | [5]; at 3.7 µM -1% | [5]; [17] -19% | [5]; at 11.0 µM -3% | [5]; at 33.0 µM 11% | [5]; [18] 22% | [5]; at 50.0 µM 15.4% | [5]; at 100.0 µM 56% | [6]; at 1.2 µM -1% | [6]; at 3.7 µM -4% | [6]; [17] 1% | [6]; at 11.0 µM -4% | [6]; at 33.0 µM 9% | [6]; [18] 36% | [6]; at 50.0 µM 42.6% | [6]; at 100.0 µM 52% | [7]; at 1.2 µM -1% | [7]; at 3.7 µM 0% | [7]; at 11.0 µM 1% | [7]; at 33.0 µM 28% | [8]; [17] -13% | [8]; [18] 21% | [8]; at 50.0 µM 36.1% | [9]; at 1.2 µM 4% | [9]; at 3.7 µM 1% | [9]; at 11.0 µM -7% | [9]; at 33.0 µM 17% | [9]; at 100.0 µM 66% | [10]; [17] 37% | [10]; [18] 21% | [11]; at 1.2 µM -3% | [11]; at 3.7 µM -1% | [11]; [17] -19% | [11]; at 11.0 µM -1% | [11]; at 33.0 µM 6% | [11]; [18] 5% | [11]; at 50.0 µM 18.4% | [11]; at 100.0 µM 59% | [12]; at 1.2 µM 0% | [12]; at 3.7 µM -2% | [12]; at 11.0 µM -4% | [12]; at 33.0 µM 1% | [12]; at 100.0 µM 61% | [13]; at 1.2 µM -1% | [13]; at 3.7 µM 0% | [13]; at 11.0 µM 0% | [13]; at 33.0 µM 11% | [13]; at 100.0 µM 61% | [14]; [17] -11% | [14]; [18] 50% | [14]; at 50.0 µM 60.6% | [15]; at 1.2 µM -1% | [15]; at 3.7 µM -2% | [15]; at 11.0 µM -2% | [15]; at 33.0 µM 8% | [15]; at 100.0 µM 59%

S=C1C(=Nc2ccccc2)N(c2ccccc2)/C(=N\c2ccccn2)N1c1ccccc1
active: [1]; at 33.0 µM 99% | [1]; at 100.0 µM 93% | [2]; at 33.0 µM 98% | [2]; at 100.0 µM 98% | [4]; at 33.0 µM 99% | [4]; at 100.0 µM 97% | [5]; at 33.0 µM 98% | [5]; [18] 97% | [5]; at 50.0 µM 98.1% | [5]; at 100.0 µM 91% | [6]; at 33.0 µM 99% | [6]; [18] 98% | [6]; at 50.0 µM 97.9% | [6]; at 100.0 µM 97% | [7]; at 33.0 µM 99% | [7]; at 100.0 µM 95% | [8]; [18] 98% | [8]; at 50.0 µM 98% | [9]; at 33.0 µM 99% | [9]; at 100.0 µM 97% | [10]; [18] 97% | [10]; at 50.0 µM 97.4% | [12]; at 33.0 µM 99% | [12]; at 100.0 µM 95%
inactive: [1]; at 1.2 µM -2% | [1]; at 3.7 µM 1% | [1]; at 11.0 µM 44% | [2]; at 1.2 µM -4% | [2]; at 3.7 µM -4% | [2]; at 11.0 µM 21% | [3]; at 1.2 µM -3% | [3]; at 3.7 µM -4% | [3]; at 11.0 µM -3% | [3]; at 33.0 µM 11% | [3]; at 100.0 µM 37% | [4]; at 1.2 µM -6% | [4]; at 3.7 µM -5% | [4]; at 11.0 µM 36% | [5]; at 1.2 µM -3% | [5]; at 3.7 µM -2% | [5]; [17] 41% | [5]; at 11.0 µM 46% | [6]; at 1.2 µM -7% | [6]; at 3.7 µM -1% | [6]; [17] 24% | [6]; at 11.0 µM 28% | [7]; at 1.2 µM -4% | [7]; at 3.7 µM -2% | [7]; at 11.0 µM 36% | [8]; [17] 10% | [9]; at 1.2 µM -8% | [9]; at 3.7 µM -11% | [9]; at 11.0 µM 37% | [10]; [17] 28% | [12]; at 1.2 µM -4% | [12]; at 3.7 µM -2% | [12]; at 11.0 µM 27% | [16]; at 1.2 µM -5% | [16]; at 3.7 µM -2% | [16]; at 11.0 µM 37%
